# Screens: PubChem BioAssay, National Center for Advancing Translational Sciences (NCATS)
# Compounds with a hit are over-represented: about 11% of the library has one in this group of screens.
# G9a inh – inhibitors of human histone lysine methyltransferase G9a. Q96KQ7. G9a H3K9 monomethylation, AlphaScreen, 2 h. Potency, µM (highest dose often 102 µM), most hits filed as inhibitors. actives 8.8% (n = 350,000); also: nearly all actives have a fitted effect of over 75% in size
#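 Quantitative HTS format: methyltransferase activity on a biotin-tagged H3K9 peptide is measured by AlphaScreen, using a rabbit anti-monomethyl-H3K9 antibody with streptavidin donor and anti-IgG acceptor beads. Final levels are 20 nM enzyme, 500 nM peptide, 20 uM SAM; 2 h RT.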
# JMJD2A Tudor inh – JMJD2A Tudor domain (human) inhibition; AID 504339; AlphaScreen JMJD2A-Tudor / H3K4me3 peptide binding; Potency, µM (highest dose often 114 µM), most hits filed as inhibitors; actives 4.4% (n = 390,000); also: nearly all actives have a fitted effect of over 50% in size
# PI5P4K alpha inh – PI5P4K alpha (human) kinase inhibition. P48426. PI5P4Kalpha enzyme, ADP-Glo luminescence, 60 min; stronger effect = lower value. max response, %. actives 1.2% (n = 330,000). AID 652105; active = max response of -50% or lower; inconclusive = between -30% and -50%; inactive = -30% or higher; also: value at the top dose of about 77 µM
#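 PI5P4Kalpha ADP-Glo assay; 5 microM ATP final; 60 min RT reaction; HEPES pH 7.4/EGTA/CHAPS, 5% DMSO; controls lacking substrate or enzyme; luminescent end-point.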
# L3MBTL1 block – blocks human L3MBTL1 | AlphaScreen L3MBTL1–H3K9me1 peptide binding | AID 485360 | Potency, µM (top dose mostly 57.1 µM), actives largely listed as inhibitors | actives 0.66% (n = 230,000); also: nearly all actives have a fitted effect of over 60% in size
#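 First, the protein-peptide complex forms for 30 min at room temperature (L3MBTL1 50 nM, biotinylated H3K9me1 peptide 75 nM). Next, compounds are pin-transferred and incubated 30 min. Finally, AlphaScreen beads are added and read after 30 min.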
# BAZ2B block – blocks human BAZ2B; Q9UIF8; AlphaScreen BAZ2B-H3K14Ac peptide displacement; Potency, µM (highest dose often 114 µM), most hits filed as inhibitors; actives 4.4% (n = 360,000); also: nearly all actives have a fitted effect of over 60% in size
#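 Inhibition is scored as reduced AlphaScreen emission. The BAZ2B/b-H3(5-23)K14Ac complex (50 nM each) in PBS pH 7.4, 0.01% Tween-20 meets compound (up to 110 uM) for 30 min at RT before bead addition.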
# HP1b binding inh – inhibitors of HP1-beta chromodomain binding to methylated histone tails; P83916; AlphaScreen HP1-beta / biotin-H3K9me3 peptide binding; Potency, µM (highest dose often 114 µM), actives largely listed as inhibitors; actives 0.56% (n = 390,000); also: nearly all actives have a fitted effect of over 70% in size
#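 HP1-beta protein (50 nM final) preincubated 30 min at room temperature with biotinylated H3(1-18)K9me3 peptide (50 nM) in PBS pH 7.4, 0.01% Tween-20, then compound added for 30 min. AlphaScreen streptavidin donor/nickel chelate acceptor beads (10 ug/mL final), 30 min dark, luminescence read.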
# Hits are given with their value; . = inactive; ? = inconclusive; / = no result given; ! = not confirmed by another sample. Unless noted, calls follow the shape of the dose curve; as a rule, active = well fitted inhibition curve with a large enough effect; inconclusive = small, poorly fitted or top-dose-only effect; inactive = no such curve, though single readings can be large or run the other way.
SMILES,G9a inh,JMJD2A Tudor inh,PI5P4K alpha inh,L3MBTL1 block,BAZ2B block,HP1b binding inh
O=C(Oc1cc(Cl)ccc1Cl)c1ccc(N2CCOCC2)c([N+](=O)[O-])c1,?,35µM,.,.,?,?
COc1ccc(-n2c(Cc3cccn3C)nnc2SCC(=O)Nc2ccccc2F)cc1,50µM,?,.,?,?,.
CCOC(=O)c1c(NC(=O)COc2ccc(Cl)cc2C)sc(C(C)=O)c1C,.,.,/,/,.,.
Cc1cccc(Nc2nn3c(=O)c4cc5c(cc4nc3s2)OCO5)c1,?,.,/,/,.,.
O=C1c2oc3ccc(Cl)cc3c(=O)c2C(c2ccco2)N1CCN1CCOCC1 (stereo unspecified),11µM,.,.,.,.,.
CC(C)OC(=O)CSc1nnc(-c2cnccn2)n1Cc1ccco1,.,.,.,/,?,.
CCOC(=O)c1cccc(NC(=O)Cn2ncc3c4ccccc4n(Cc4ccccc4)c3c2=O)c1,.,?,/,/,.,.
Oc1ccc(/C=N/n2c(COc3ccccc3)n[nH]c2=S)cc1O,10µM,3.16µM,.,/,?,?
COc1ccc(C2c3c(n(CCc4ccccc4)cnc3=N)Oc3ccc4ccccc4c32)cc1OC (stereo unspecified),/,56.2µM,/,/,/,/
CCOC(=O)NC(=O)CSc1nc2ccccc2[nH]1,56.2µM,.,.,.,?,.
CC(=O)Nc1ccc(S(=O)(=O)NCc2ccc3c(c2)cc(C)n3C)cc1,79µM,?,.,/,?,.
CCOc1ccc(-c2nnc(SCC(=O)Nc3cccc(C#N)c3)o2)cc1,.,?,/,/,.,.
CC(=O)Nc1ccc2nc(-c3ccccn3)[nH]c2c1,?,56µM,.,.,?,.
Cn1c2ccccc2c2cc(/C=N/NC(=O)c3ccc(O)cc3O)ccc21,/,.,-61.9,/,.,.
O=C(NCc1ccco1)c1cccc2c1C(=O)c1ccc(/C=C/c3ccccc3)cc1S2(=O)=O,/,39.8µM,-71.5,?,/,?
CCOc1ccc(NC(=O)CSc2oc(-c3ccc(F)cc3)nc2S(=O)(=O)c2ccc(C)cc2)cc1,.,.,/,/,.,.
O=C(c1cc2ncccn2n1)N1CCc2c([nH]c3ccccc23)C1c1ccccc1F (stereo unspecified),.,?,.,.,.,.
COc1ccc(S(=O)(=O)Nc2cccc(-c3ccc(N4CCCC4)nn3)c2)c(OC)c1,7.9µM,.,/,/,.,.
Cc1oc2ccc(O)c(CN3CCN(C)CC3)c2c1C(=O)Nc1cccc(Cl)c1C,.,.,/,/,.,.
Cc1cn(C)c(CC(=O)Nc2cccc(Cl)c2C)c1C(=O)O,.,.,/,/,.,.
CC(C)c1nnc(NC(=O)c2nc(SCc3ccc(F)cc3)ncc2Cl)s1,.,.,/,/,.,.
CC1(C)CC2(CC(C)(C(=O)CSc3nc4ccccc4s3)OC2=O)C(=O)O1 (stereo unspecified),.,.,/,.,.,.
C#CCOCCOCCOCCNc1nc(N2CCN(C(=O)[C@H]([C@@H](C)CC)n3cc([C@@H](N)Cc4ccc(O)cc4)nn3)CC2)nc(N2CCN(C(=O)[C@H](CCCCN)n3cc([C@@H](N)CO)nn3)CC2)n1,?,/,/,.,50µM,/
O=C1NC(c2ccccc2Cl)Nc2ccccc21 (stereo unspecified),.,.,.,.,.,.
CCCCOc1ccc(N2C(=O)CC(N(O)c3ccccc3)C2=O)cc1 (stereo unspecified),.,.,.,.,.,.
SMILES,G9a inh,JMJD2A Tudor inh,PI5P4K alpha inh,L3MBTL1 block,BAZ2B block,HP1b binding inh
CCOC(=O)c1ccc(NC(=O)C(C)N(c2ccc(OCC)cc2)S(C)(=O)=O)cc1 (stereo unspecified),?,.,/,/,.,.
CCc1cccc(C)c1NC(=O)C(CC)Sc1nc2ccncc2[nH]1 (stereo unspecified),.,.,/,/,.,.
CCOC(=O)C1C(=O)CC(=O)C(C(=O)OCC)C1c1ccc(O)cc1 (stereo unspecified),/,/,.,/,/,/
COc1ccc(N2CCN(C(C)C(=O)N3CCc4ccccc43)CC2)cc1 (stereo unspecified),39.8µM,?,.,/,?,?
CCCN1CCN(C(=S)Nc2ccccc2C(F)(F)F)CC1,40µM,.,.,.,.,.
O=C(C[n+]1cccc2ccccc21)c1ccc(Cl)cc1,?,.,.,/,.,.
CCCn1c(/C=C/c2ccccc2)nc2ccccc21,.,.,/,.,.,.
N[C@@H](Cc1c[nH]c2ccc(O)cc12)C(=O)O,8.44µM!,?,.,.,?,.
